# Experimental data from publication PMC8384837, “Expanding the binding specificity for RNA recognition by a PUF domain”.
# Molecular target: PUM1 PUF domain R3-FFS (Homo sapiens, UniProt Q14671 828-1176, C935F;R936F;Q939S)
# Test: yeast three-hybrid, YBZ-1, SC-Leu-His + 0.5 mM 3-AT, 4 days
# Settings: tags: N-Gal4 AD-HA kept; label: inside an RPR1-promoter hybrid RNA with tandem MS2 sites; ssRNA
# In short: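 Sequencing with Illumina followed PCR amplification of the repeat regions from transformants grown four days on SC-Leu (input) or SC-Leu-His + 0.5 mM 3-AT (selection). The transformants were strain YBZ-1 with a LexA–MS2 coat fusion and a HIS3 reporter, carrying Pumilio-1 PUF domain libraries and matching RNA elements. The interaction score is the log change in variant frequency from input to selection, computed in log2 with a pseudocount of 1 for absent variants.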
# PUM1 PUF domain R3-FFS, sequence (Q14671 828-1176 C935F/R936F/Q939S): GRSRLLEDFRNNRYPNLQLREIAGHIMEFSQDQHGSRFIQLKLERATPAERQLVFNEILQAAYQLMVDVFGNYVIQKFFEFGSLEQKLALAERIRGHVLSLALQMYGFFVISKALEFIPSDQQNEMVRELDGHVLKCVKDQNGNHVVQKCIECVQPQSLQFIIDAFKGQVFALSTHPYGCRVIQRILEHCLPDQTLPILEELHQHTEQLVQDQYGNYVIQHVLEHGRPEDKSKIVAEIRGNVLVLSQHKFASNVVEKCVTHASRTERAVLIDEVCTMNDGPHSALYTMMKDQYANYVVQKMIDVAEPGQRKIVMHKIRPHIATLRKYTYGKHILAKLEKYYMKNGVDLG
row,Sequence,binding signal
1,GGCUAGAACUAGUGGAUCCCCCGGCGCCCGGCGGCUCGAGCCCGGGUAAGUGUAAUUAGUCUGCAUGCCGCCGGGCGCCAUGCCUGCAGGUCGACUCUAGAAAACAUG,5.05 log2 enrichment (interaction score)
2,GGCUAGAACUAGUGGAUCCCCCGGCGCCCGGCGGCUCGAGCCCGGGUAAGUGUAAAUAGUCUGCAUGCCGCCGGGCGCCAUGCCUGCAGGUCGACUCUAGAAAACAUG,3.99 log2 enrichment (interaction score)
3,GGCUAGAACUAGUGGAUCCCCCGGCGCCCGGCGGCUCGAGCCCGGGUAAGUGUAAGUAGUCUGCAUGCCGCCGGGCGCCAUGCCUGCAGGUCGACUCUAGAAAACAUG,6.93 log2 enrichment (interaction score)
